Measurements published in publication PMC7826789 (International Journal of Molecular Sciences, 2021).

Columns and labels:
Conditions in all cases: Compound Concentration (nM):1000
EIF2AK1 = system: EIF2AK1
EPHA1 = system: EPHA1
EPHA2 = system: EPHA2
EPHA3 = system: EPHA3
EPHA4 = system: EPHA4
EPHA5 = system: EPHA5
EPHA6 = system: EPHA6
EPHA7 = system: EPHA7
EPHA8 = system: EPHA8
EPHB1 = system: EPHB1
EPHB2 = system: EPHB2
EPHB3 = system: EPHB3
EPHB4 = system: EPHB4
EPHB6 = system: EPHB6
ERBB2 = system: ERBB2
ERBB3 = system: ERBB3
ERBB4 = system: ERBB4
ERK1 = system: T1, ERK1
T1 construct: gene MAPK3

ERK2 = system: T2, ERK2
T2 construct: gene MAPK1

ERK3 = system: T3, ERK3
T3 construct: gene MAPK6
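Further: KINOMEscan scanMAX binding as percent activity remaining versus control; lower means stronger binding.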

Cl.O=S1CCN(Cc2ccc(-c3ccc4ncnc(Nc5ccc(OCc6ccccc6)c(F)c5)c4c3)o2)CC1 [GW576924A]
Percent Control (EIF2AK1): 100% | Percent Control (EPHA1): 100% | Percent Control (EPHA2): 100% | Percent Control (EPHA3): 100% | Percent Control (EPHA4): 95% | Percent Control (EPHA5): 100% | Percent Control (EPHA6): 100% | Percent Control (EPHA7): 100% | Percent Control (EPHA8): 95% | Percent Control (EPHB1): 100% | Percent Control (EPHB2): 100% | Percent Control (EPHB3): 100% | Percent Control (EPHB4): 100% | Percent Control (EPHB6): 100% | Percent Control (ERBB2): 0% | Percent Control (ERBB3): 58% | Percent Control (ERBB4): 22% | Percent Control (ERK1): 100% | Percent Control (ERK2): 100% | Percent Control (ERK3): 100%

Nc1ncnc2occ(-c3ccc(NC(=O)Nc4cc(C(F)(F)F)ccc4F)cc3)c12 [GW770249X]
Percent Control (EIF2AK1): 100% | Percent Control (EPHA1): 40% | Percent Control (EPHA2): 13% | Percent Control (EPHA3): 19% | Percent Control (EPHA4): 5.4% | Percent Control (EPHA5): 15% | Percent Control (EPHA6): 29% | Percent Control (EPHA7): 6% | Percent Control (EPHA8): 1.1% | Percent Control (EPHB1): 14% | Percent Control (EPHB2): 11% | Percent Control (EPHB3): 31% | Percent Control (EPHB4): 36% | Percent Control (EPHB6): 0.5% | Percent Control (ERBB2): 67% | Percent Control (ERBB3): 91% | Percent Control (ERBB4): 100% | Percent Control (ERK1): 100% | Percent Control (ERK2): 100% | Percent Control (ERK3): 100%

O=C1Nc2ccc(C(=O)c3ccco3)cc2C1=Cc1cc(Cl)c(O)c(Cl)c1 [GW406108X]
Percent Control (EIF2AK1): 100% | Percent Control (EPHA1): 100% | Percent Control (EPHA2): 75% | Percent Control (EPHA3): 100% | Percent Control (EPHA4): 89% | Percent Control (EPHA5): 100% | Percent Control (EPHA6): 100% | Percent Control (EPHA7): 100% | Percent Control (EPHA8): 100% | Percent Control (EPHB1): 100% | Percent Control (EPHB2): 100% | Percent Control (EPHB3): 89% | Percent Control (EPHB4): 98% | Percent Control (EPHB6): 63% | Percent Control (ERBB2): 83% | Percent Control (ERBB3): 87% | Percent Control (ERBB4): 100% | Percent Control (ERK1): 100% | Percent Control (ERK2): 94% | Percent Control (ERK3): 94%

CN(C)c1cc2c(Nc3ccc4c(cnn4Cc4ccccc4)c3)ncnc2cn1 [GW282974X]
Percent Control (EIF2AK1): 100% | Percent Control (EPHA1): 89% | Percent Control (EPHA2): 100% | Percent Control (EPHA3): 98% | Percent Control (EPHA4): 95% | Percent Control (EPHA5): 33% | Percent Control (EPHA6): 87% | Percent Control (EPHA7): 95% | Percent Control (EPHA8): 90% | Percent Control (EPHB1): 90% | Percent Control (EPHB2): 100% | Percent Control (EPHB3): 75% | Percent Control (EPHB4): 85% | Percent Control (EPHB6): 24% | Percent Control (ERBB2): 0% | Percent Control (ERBB4): 24% | Percent Control (ERK1): 100% | Percent Control (ERK2): 37%

NS(=O)(=O)c1ccc(N/N=C2\C(=O)Nc3ccc(-c4cnco4)cc32)cc1 [GW276655]
Percent Control (EIF2AK1): 58% | Percent Control (EPHA1): 79% | Percent Control (EPHA2): 100% | Percent Control (EPHA3): 85% | Percent Control (EPHA4): 88% | Percent Control (EPHA5): 89% | Percent Control (EPHA6): 87% | Percent Control (EPHA7): 100% | Percent Control (EPHA8): 94% | Percent Control (EPHB1): 96% | Percent Control (EPHB2): 100% | Percent Control (EPHB3): 86% | Percent Control (EPHB4): 84% | Percent Control (EPHB6): 58% | Percent Control (ERBB2): 91% | Percent Control (ERBB3): 76% | Percent Control (ERBB4): 66% | Percent Control (ERK1): 75% | Percent Control (ERK2): 77% | Percent Control (ERK3): 87%

CCS(=O)(=O)c1ccc(OC)c(Nc2ncc(-c3cccc(F)c3)o2)c1 [GW621970X]
Percent Control (EIF2AK1): 100% | Percent Control (EPHA1): 65% | Percent Control (EPHA2): 100% | Percent Control (EPHA3): 68% | Percent Control (EPHA4): 96% | Percent Control (EPHA5): 100% | Percent Control (EPHA6): 100% | Percent Control (EPHA7): 100% | Percent Control (EPHA8): 100% | Percent Control (EPHB1): 100% | Percent Control (EPHB2): 100% | Percent Control (EPHB3): 100% | Percent Control (EPHB4): 99% | Percent Control (EPHB6): 1.6% | Percent Control (ERBB2): 88% | Percent Control (ERBB3): 53% | Percent Control (ERBB4): 100% | Percent Control (ERK1): 100% | Percent Control (ERK2): 100% | Percent Control (ERK3): 100%

COc1cc2ncn(-c3cc(O[C@H](C)c4ccccc4Cl)c(C(N)=O)s3)c2cc1OC [GSK237701A]
Percent Control (EIF2AK1): 92% | Percent Control (EPHA1): 100% | Percent Control (EPHA2): 100% | Percent Control (EPHA3): 100% | Percent Control (EPHA4): 72% | Percent Control (EPHA5): 100% | Percent Control (EPHA6): 83% | Percent Control (EPHA7): 88% | Percent Control (EPHA8): 89% | Percent Control (EPHB1): 81% | Percent Control (EPHB2): 90% | Percent Control (EPHB3): 92% | Percent Control (EPHB4): 85% | Percent Control (EPHB6): 16% | Percent Control (ERBB2): 100% | Percent Control (ERBB3): 89% | Percent Control (ERBB4): 63% | Percent Control (ERK1): 100% | Percent Control (ERK2): 100% | Percent Control (ERK3): 82%

CCS(=O)(=O)c1ccc(OC)c(Nc2ncc(-c3cccc(OC)c3)o2)c1 [GW580509X]
Percent Control (EIF2AK1): 100% | Percent Control (EPHA1): 100% | Percent Control (EPHA2): 100% | Percent Control (EPHA3): 94% | Percent Control (EPHA4): 92% | Percent Control (EPHA5): 100% | Percent Control (EPHA6): 100% | Percent Control (EPHA7): 100% | Percent Control (EPHA8): 100% | Percent Control (EPHB1): 100% | Percent Control (EPHB2): 100% | Percent Control (EPHB3): 100% | Percent Control (EPHB4): 100% | Percent Control (EPHB6): 3.3% | Percent Control (ERBB2): 77% | Percent Control (ERBB3): 54% | Percent Control (ERBB4): 100% | Percent Control (ERK1): 100% | Percent Control (ERK2): 100% | Percent Control (ERK3): 100%

COc1cccc(-c2c[nH]c3c(N/N=C/c4ccncc4)ncnc23)c1 [GW814408X]
Percent Control (EIF2AK1): 100% | Percent Control (EPHA1): 100% | Percent Control (EPHA2): 96% | Percent Control (EPHA3): 93% | Percent Control (EPHA4): 100% | Percent Control (EPHA5): 100% | Percent Control (EPHA6): 100% | Percent Control (EPHA7): 91% | Percent Control (EPHA8): 79% | Percent Control (EPHB1): 81% | Percent Control (EPHB2): 100% | Percent Control (EPHB3): 100% | Percent Control (EPHB4): 100% | Percent Control (EPHB6): 2.7% | Percent Control (ERBB2): 63% | Percent Control (ERBB3): 13% | Percent Control (ERBB4): 88% | Percent Control (ERK1): 100% | Percent Control (ERK2): 100% | Percent Control (ERK3): 19%

NS(=O)(=O)c1ccc(Nc2ncc(-c3ccccc3)o2)cc1 [GW572399X]
Percent Control (EIF2AK1): 100% | Percent Control (EPHA1): 100% | Percent Control (EPHA2): 100% | Percent Control (EPHA3): 100% | Percent Control (EPHA4): 97% | Percent Control (EPHA5): 100% | Percent Control (EPHA6): 100% | Percent Control (EPHA7): 84% | Percent Control (EPHA8): 81% | Percent Control (EPHB1): 91% | Percent Control (EPHB2): 100% | Percent Control (EPHB3): 94% | Percent Control (EPHB4): 100% | Percent Control (EPHB6): 35% | Percent Control (ERBB2): 70% | Percent Control (ERBB3): 74% | Percent Control (ERBB4): 100% | Percent Control (ERK1): 100% | Percent Control (ERK2): 100% | Percent Control (ERK3): 100%
